Experimental findings from PubChem BioAssay (NCATS) are described below.

Assay [1] deals with Lysosomal acid glucosylceramidase (Homo sapiens) (UniProt P04062). As to the kind of experiment: Glucocerebrosidase-p2 (AID 348; in the data active = potency below about 10 µM; note: potency is the fitted concentration of half-maximal effect). The settings on record: purified GBA, blue fluorogenic substrate, 40 min. Put shortly: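 Compounds titrated from 0.6 nM upwards against 0.2 nM enzyme in pH 5.9 citric acid/KH2PO4, taurocholate, tween-20; blue fluorogenic substrate 80 uM, 40 min room temperature, stopped and read Ex 365/Em 440 for AC50.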

Assay [2] can be described thus: AP1 Signaling Pathway (AID 357).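 Note: ME-180 reporter cells stimulated with EGF at its EC50 level; % is set by controls: 0 for no effect and ±100 for the full control effect.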 To be noted: ME-180 AP-1-bla reporter, EGF-induced, beta-lactamase ratio, 5 h; at 7.69 µM (top of the series) unless noted. Put shortly:
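AP-1-bla ME-180 cells, Opti-MEM + 0.5% dialyzed FBS, plated overnight 37 °C. Cpd titration + EC50 EGF, 5 h 37 °C. CCF4 2.5 h RT; ex 405, em 460/530 ratio → %activity, AC50.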

Assay [3] has as its target Cytochrome P450 1A2 (Homo sapiens) (UniProt P05177). As to the kind of experiment: p450-cyp1a2 (AID 410; calls by dose curve; note: potency is the fitted concentration of half-maximal effect;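 for activity change, negative = inhibition: -100% = full effect of reference inhibitor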). To be noted: recombinant CYP1A2, luciferin-ME demethylation, luminescence; series mostly up to 11.4 µM. In a few lines:
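Inhibition was calculated relative to 57 uM furafylline (full inhibition). The reaction used human CYP1A2 at 20nM with Luciferin-ME at its Km, 100uM, driven by an NADPH-regenerating system for 60 min at room temperature.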

Assay [4] can be described thus: NFAT Signaling Pathway (AID 444).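 Note: carbachol stimulus at about its EC50 of 1 µM final; % is set by controls: 0 for no effect and ±100 for the full control effect.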 To be noted: Jurkat NFAT-bla M1, carbachol, beta-lactamase ratio, 5 h; at 7.69 µM (top of the series) unless noted. In a few lines:
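Read-out: CCF4 FRET ratio (460 nm/530 nm) after 1 h RT dye loading, used for %activity and AC50 from titration series. Cells: Jurkat NFAT-β-lactamase/M1 line, treated with compound plus 1 uM carbachol for 5 h, 37 °C.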

Assay [5] is described as follows: Stat Signaling Pathway (AID 446).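 Note: ME-180 cervical cancer cells given 40 pM IL-6 alongside compound; SIE-controlled beta-lactamase reporter measured as 460/530 nm FRET emission ratio; % is set by controls: 0 for no effect and ±100 for the full control effect.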 The settings on record: ME-180 SIE beta-lactamase reporter, IL-6 stimulated, 5 h; at 7.69 µM (top of the series) unless noted. Put shortly: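 ME-180 SIE-bla cells; overnight plating; cpd + IL-6 40 pM, 5 h, 37 C; LiveBLAzer 2.5 h RT; 460/530 nm emission ratio. Normalized to 300 pM IL-6 and 125 nM JAK inhibitor controls.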
In assay [6] the target is Glucocorticoid receptor (Homo sapiens) (UniProt P04150). Description: GR-GFP Redistribution (AID 450;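 active = compounds whose dose series gives a full or clear partial fitted curve of increased nuclear translocation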; note: potency is the fitted concentration of half-maximal effect). To be noted: U2OS GR-GFP nuclear translocation, laser cytometry, 2 h.
Assay [7] has the same target. As to the kind of experiment: GR-EFC Redistribution (AID 451; calls by dose curve; note: potency is the fitted concentration of half-maximal effect). The settings on record: CHO-K1 GR-EFC translocation, beta-gal luminescence, 2 h. In a few lines:
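Translocation of GR-ED fusion to nuclear EA restores b-gal, read by luminescence after 1 h room-temperature detection. Engineered CHO-K1 biosensor cells, 1,000/well, exposed 2 h at 37 C to titrations up to 46 uM final.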

In assay [8] the target is Mitogen-activated protein kinase 10 (Mus musculus) (UniProt Q61831). As to the kind of experiment: JNK3 AlphaScreen Assay (AID 530).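 Note: kinase came from lysate of stimulated human HepG2 cells; signal reports phosphorylation of biotinylated GST-cJun 1-79 at Ser73 with 10 µM ATP; % is set by controls: 0 for no effect and ±100 for the full control effect.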 The settings on record: JNK3 lysate, c-Jun phosphorylation; series mostly up to 11.4 µM. Put shortly: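 Room-temperature AlphaScreen kinase assay; pre-activated HepG2 lysate as JNK3 source, biotin-GST-cJun(1-79) substrate, 10 uM ATP, compound 15 min preincubation.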
In general terms: Alpha assays give light when donor and acceptor beads are brought close together.

In assay [9] the target is 3',5'-cyclic-AMP phosphodiesterase 4B (Homo sapiens) (UniProt Q07343). Description: qHTS Assay for Inhibitors of PDE-IV (AID 607; active = well fitted activation curve with a large enough effect in the main read-out, with a control signal flat, not every such curve was filed as active; note: % of control where 0% means no effect). To be noted: HEK293 ACTOne CNG channel cells, membrane potential fluorescence; series mostly up to 22.9 µM. In a few lines: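 ACTOne HEK293 cells carry a modified cAMP-gated CNG channel and express endogenous PDE4; plated 1000 cells/well, compounds up to 22.9 uM final. Membrane-potential dye fluorescence (ex 535/em 590) was read; parental cells received 10 uM forskolin + 100 uM RO 20-1724.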

Structures are written as SMILES. Unmarked numbers belong to inactive results. Results filed as inconclusive are left out. Calls of active or inactive are those of the source. Unless noted, calls come from the whole dose curve; as a rule, active = well fitted curve in either direction with a large enough effect (not every such curve was filed as active); inconclusive = small, poorly fitted or top-dose-only effect, or another doubt; inactive = flat fitted curve, though single readings scatter.

3',5'-cyclic-AMP phosphodiesterase 4B (Homo sapiens), sequence (Q07343 whole entry, looked up): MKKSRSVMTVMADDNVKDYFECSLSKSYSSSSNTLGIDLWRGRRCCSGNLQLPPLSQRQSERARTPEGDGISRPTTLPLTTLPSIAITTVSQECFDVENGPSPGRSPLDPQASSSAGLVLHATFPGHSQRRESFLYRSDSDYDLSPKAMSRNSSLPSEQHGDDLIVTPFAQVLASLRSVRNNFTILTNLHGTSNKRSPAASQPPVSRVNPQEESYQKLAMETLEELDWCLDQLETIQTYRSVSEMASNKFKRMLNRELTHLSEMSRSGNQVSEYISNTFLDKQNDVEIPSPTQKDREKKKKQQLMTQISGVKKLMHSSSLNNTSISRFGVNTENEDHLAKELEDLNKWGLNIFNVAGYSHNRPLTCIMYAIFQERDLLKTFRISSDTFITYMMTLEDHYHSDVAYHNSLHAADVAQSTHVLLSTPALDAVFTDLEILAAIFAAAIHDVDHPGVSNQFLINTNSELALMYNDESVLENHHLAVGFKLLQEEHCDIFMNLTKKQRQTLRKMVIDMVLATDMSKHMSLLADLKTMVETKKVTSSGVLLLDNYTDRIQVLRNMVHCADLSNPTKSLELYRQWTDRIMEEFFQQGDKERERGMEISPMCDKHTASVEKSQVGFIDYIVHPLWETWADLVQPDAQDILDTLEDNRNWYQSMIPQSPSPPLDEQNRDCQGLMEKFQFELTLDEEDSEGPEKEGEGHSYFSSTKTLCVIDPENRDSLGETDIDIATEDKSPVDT
Lysosomal acid glucosylceramidase (Homo sapiens), sequence (P04062 whole entry, looked up): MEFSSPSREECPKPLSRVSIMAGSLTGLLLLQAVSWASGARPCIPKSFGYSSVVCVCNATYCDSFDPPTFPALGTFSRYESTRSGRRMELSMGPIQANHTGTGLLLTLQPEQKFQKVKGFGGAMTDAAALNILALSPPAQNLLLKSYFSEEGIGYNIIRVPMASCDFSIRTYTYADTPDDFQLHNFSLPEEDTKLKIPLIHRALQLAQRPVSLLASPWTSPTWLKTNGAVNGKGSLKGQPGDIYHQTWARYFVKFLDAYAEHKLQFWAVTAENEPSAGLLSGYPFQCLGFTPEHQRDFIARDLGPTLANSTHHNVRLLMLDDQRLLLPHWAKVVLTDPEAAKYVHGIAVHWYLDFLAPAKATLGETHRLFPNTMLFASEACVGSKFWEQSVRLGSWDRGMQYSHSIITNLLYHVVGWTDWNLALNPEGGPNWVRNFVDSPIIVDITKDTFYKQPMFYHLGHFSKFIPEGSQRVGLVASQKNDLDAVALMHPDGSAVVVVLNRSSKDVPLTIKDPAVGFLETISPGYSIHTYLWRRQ
Glucocorticoid receptor (Homo sapiens), sequence (P04150 whole entry, looked up): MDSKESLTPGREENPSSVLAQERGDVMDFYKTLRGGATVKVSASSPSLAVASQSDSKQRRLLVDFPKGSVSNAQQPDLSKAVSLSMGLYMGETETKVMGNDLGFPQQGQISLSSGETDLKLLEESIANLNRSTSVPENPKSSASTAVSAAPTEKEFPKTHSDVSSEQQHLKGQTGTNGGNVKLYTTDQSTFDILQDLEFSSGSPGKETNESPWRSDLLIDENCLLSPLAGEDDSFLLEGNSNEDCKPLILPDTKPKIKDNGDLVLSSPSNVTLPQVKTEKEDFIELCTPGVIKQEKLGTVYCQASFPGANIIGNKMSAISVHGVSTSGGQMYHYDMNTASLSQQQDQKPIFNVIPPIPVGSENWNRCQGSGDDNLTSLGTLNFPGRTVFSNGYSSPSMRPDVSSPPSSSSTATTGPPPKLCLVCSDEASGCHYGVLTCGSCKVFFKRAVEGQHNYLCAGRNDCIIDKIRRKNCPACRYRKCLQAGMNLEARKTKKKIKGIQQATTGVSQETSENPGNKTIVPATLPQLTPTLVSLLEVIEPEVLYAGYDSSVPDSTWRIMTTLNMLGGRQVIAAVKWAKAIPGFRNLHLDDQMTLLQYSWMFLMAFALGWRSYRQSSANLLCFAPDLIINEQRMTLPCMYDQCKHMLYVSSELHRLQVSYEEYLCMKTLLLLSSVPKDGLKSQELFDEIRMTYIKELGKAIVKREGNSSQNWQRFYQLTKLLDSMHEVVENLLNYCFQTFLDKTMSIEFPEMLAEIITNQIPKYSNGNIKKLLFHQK
Cytochrome P450 1A2 (Homo sapiens), sequence (P05177 whole entry, looked up): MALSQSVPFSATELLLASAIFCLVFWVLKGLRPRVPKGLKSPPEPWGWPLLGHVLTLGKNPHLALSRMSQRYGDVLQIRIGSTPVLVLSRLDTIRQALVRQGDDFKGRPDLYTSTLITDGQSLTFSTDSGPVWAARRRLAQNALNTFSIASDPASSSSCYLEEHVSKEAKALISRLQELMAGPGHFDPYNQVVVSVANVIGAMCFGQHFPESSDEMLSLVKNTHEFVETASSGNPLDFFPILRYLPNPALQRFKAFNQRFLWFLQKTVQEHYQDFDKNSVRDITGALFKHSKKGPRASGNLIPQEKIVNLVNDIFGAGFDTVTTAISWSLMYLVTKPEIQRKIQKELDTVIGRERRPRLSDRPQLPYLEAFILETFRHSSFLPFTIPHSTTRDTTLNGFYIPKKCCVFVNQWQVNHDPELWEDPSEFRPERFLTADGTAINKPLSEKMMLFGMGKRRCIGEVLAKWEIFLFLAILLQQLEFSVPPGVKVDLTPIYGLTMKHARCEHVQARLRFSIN

In the case of `Cc1ccc(S(=O)(=O)NCc2cccc([N+](=O)[O-])c2)cc1`, the Potency in [1] is above 11.4 µM; in assay [3], 3.98 µM (active); in [6], above 46 µM; in assay [7] it was above 9.22 µM. Moreover, the activity change, negative = inhibition in assay [2] was -2.52%; in assay [4], 6.53%. Besides, the activity, negative = inhibition in [5] is 2.25%. The Potency entry in [8] and in assay [9] was “inactive” throughout.

As to `Oc1cccnc1CN1CCCCC1`, the Potency was above 11.4 µM in [1], above 46 µM in [6] and above 9.22 µM in assay [7]. In addition, the values for the activity change, negative = inhibition in [2] and in assay [4] were -3.72% and 11.7%, respectively. The Potency result in assay [3], in [8] and in assay [9] was “inactive” throughout. Also, the activity, negative = inhibition in assay [5] is 16.8%.

Turning to `CN(C)CCCNc1cc(O)c2c(c1O)C(=O)c1ccccc1C2=O`, the Potency is above 11.4 µM in assay [1], above 46 µM in assay [6] and above 9.22 µM in assay [7]. Besides, the activity change, negative = inhibition in assay [2] was 9.25%; in [3] it was -23.1% [at 2.29 µM]; in assay [4] it was 23.5%. Also, the activity, negative = inhibition in [5] was 26%. The Potency entry in assay [8] and in assay [9] was “inactive” throughout.

With `CC(C)[C@@H](C)/C=C\[C@@H](C)[C@@H]1CC[C@H]2C3=CC=C4C[C@@H](O)CC[C@]4(C)[C@H]3CC[C@]21C`, the Potency in assay [1] was above 11.4 µM; in assay [6], above 46 µM; in [7], above 9.22 µM. The figures for the activity change, negative = inhibition in [2] and in [4] were -3.49% and 25.1%, respectively. Further, the Potency result in assay [3] and in [8] was “inactive” throughout. For the same molecule, the activity, negative = inhibition in assay [5] is -5.31%.

With `O=c1c[n+](CC[n+]2cc(=O)o[nH]2)[nH]o1`, the Potency is above 11.4 µM in assay [1], 2.51 µM (active) in [3], above 46 µM in assay [6] and above 9.22 µM in assay [7]. Moreover, the figures for the activity change, negative = inhibition in [2] and in [4] were 2.98% and 12.3%, respectively. In addition, in assay [5], the activity, negative = inhibition is 4.21%. Further, the Potency result in assay [8] and in [9] was “inactive” throughout.

For the molecule `c1ccc([C@H](CCN2CCCC2)c2ccccn2)cc1`, the results for the Potency in assay [1], in assay [6] and in assay [7] were above 11.4 µM, above 46 µM and above 9.22 µM, respectively. The values for the activity change, negative = inhibition in assay [2] and in assay [4] were -0.626% and -26.3%, respectively. The Potency entry in assay [3], in [8] and in assay [9] was “inactive” in each case. The activity, negative = inhibition in [5] was 0.606%.

In the case of `NS(=O)(=O)c1cc(Br)c(N=Nc2ccc(O)c3ncccc23)c(Br)c1`, the Potency is above 11.4 µM in assay [1], 1.26 µM (active) in assay [3], above 46 µM in assay [6] and above 9.22 µM in assay [7]. Besides, the activity change, negative = inhibition in [2] was -0.828%; in assay [4], 10.5%. For the same molecule, in assay [5], the activity, negative = inhibition is 21.9%. In addition, the Potency result in assay [8] and in [9] was “inactive” in each case.

For `COc1cc(N=C(N)N=C(N)N)c2ncccc2c1`, the Potency was above 11.4 µM in assay [1], 0.398 µM (active) in assay [3], above 46 µM in [6] and above 9.22 µM in assay [7]. Moreover, the activity change, negative = inhibition in assay [2] is -8.09%; in assay [4] it was 3.48%. Further, in assay [5], the activity, negative = inhibition was -1.33%. Further, the Potency result in [8] was “inactive”.

With `Nc1cc(S(=O)(=O)O)cc2ccc(S(=O)(=O)O)cc12`, the Potency in assay [1] is above 11.4 µM; in [6] it was above 46 µM; in assay [7] it was above 9.22 µM. Also, the results for the activity change, negative = inhibition in assay [2], in assay [3] and in assay [4] were 1.79%, -18.1% [at 2.29 µM] and 2.43%, respectively. In addition, the activity, negative = inhibition in assay [5] is -1.78%. For the same molecule, in assay [8], the Potency result was “inactive”.

Take `CCOC(=O)CCCN`: the Potency was above 11.4 µM in assay [1], 6.31 µM (active) in [3], above 46 µM in assay [6] and above 9.22 µM in assay [7]. Further, the activity change, negative = inhibition is -4.22% in assay [2] and 2.34% in assay [4]. Also, in [5], the activity, negative = inhibition was 8.34%. The Potency entry in assay [8] and in assay [9] was “inactive” each time.

Consider `Oc1cc(CN2COc3ccccc32)c(O)cc1CNC1CCCCC1`, for which the Potency in assay [1] was above 11.4 µM; in assay [6] it was above 46 µM; in [7], above 9.22 µM. Also, the activity change, negative = inhibition in [2] was 6.94%; in [4] it was -5.35%. For the same molecule, the Potency entry in assay [3], in [8] and in assay [9] was “inactive” each time. In addition, the activity, negative = inhibition in assay [5] is 0.916%.
